Compound activity as filed in PubChem BioAssay.
Myeloid diff MLP = myeloid differentiation induction; ER-HoxA9 myeloid progenitors, lysozyme-GFP differentiation, flow cytometry; calls only at 10 µM; hit rate 1% among 360,000;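 active means normalized GFP-positive differentiation at or above the plate's own cutoff, the solvent-only control mean plus 3 SD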;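 further: cells exposed to compound for four days before flow analysis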
TLR9-MyD88 inh = blocks human TLR9 binding to MyD88; CHO BLA complementation TLR9-MyD88, CCF4 FRET ratio; Q9NR96+Q99836; inhibition, % at 4.98 µM; hit rate 0.21% among 340,000; AID 504734;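 active means inhibition above the mean over all tested compounds plus 3 SD, cut at about 21% in these data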
TLR4-MyD88 BLA = TLR4-MyD88 interaction inhibition in cells; HeLa CL3-4 TLR4/MyD88 BLA complementation, FRET ratio; inhibition, % at 8.4 µM; hit rate 0.18% among 200,000; AID 861; in the data active means inhibition above about 25%
ABCB6 inh MLPCN = inhibitors of human ABC transporter ABCB6. Q9NP58. K562-ABCB6 porphyrin accumulation, flow cytometry, 1 h; active compounds read low. fluorescence ratio to DMSO, % at 10 µM. hit rate 0.19% among 360,000. AID 602162;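 active means fluorescence ratio to DMSO below 75%, the collection mean minus 3 SD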;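 further: signal is porphyrin accumulated inside mitochondria; lower ratio means ABCB6 inhibition with less porphyrin fluorescence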
NOD2 RIPK2 PPI = inhibitors of human NOD2-RIPK2 interaction | CHO BLA complementation NOD2-RIPK2, CCF4 ratio | inhibition, % at 4.98 µM | hit rate 0.38% among 360,000; in the data active means inhibition above about 21%
Hits are given with their value; n = inactive; u = inconclusive; x = no result shown; + = active, no number. Compounds with a hit are over-represented: about 1.7% of the library has one in this group of screens.

SMILES | Myeloid diff MLP | TLR9-MyD88 inh | TLR4-MyD88 BLA | ABCB6 inh MLPCN | NOD2 RIPK2 PPI
NNC(=O)c1ccc(COc2ccc3c(c2)CCC3)o1 | n | n | n | n | n
CCOC(=O)c1c(C)[nH]c(C(=O)/C(C#N)=C/c2ccc(OC)c(OC)c2)c1C | + | n | n | n | n
CC(=O)Nc1cc[n+](C(C)C(=O)c2ccc(Br)cc2)cc1 (centres undefined) | + | n | n | n | n
Cn1nnnc1SCCNC(=O)C1CCC(=O)N(Cc2ccc(Cl)cc2)C1 (centres undefined) | x | n | x | n | n
Cc1cccc(-n2c(C)c(-c3ccccc3)[nH]c2=S)c1 | + | n | x | n | n
CSc1nnc(NC(=O)c2nc(S(=O)(=O)Cc3ccccc3)ncc2Cl)s1 | n | n | x | n | n
CCOc1ccccc1C=NNC(=O)CCCCC(=O)NN=Cc1ccccc1OCC | n | n | x | n | n
COc1ccc(C2C=C(c3ccc(Br)s3)Nc3ncnn32)cc1OC (centres undefined) | x | x | n | x | x
COc1cc(NC(=O)CCc2nnc3ccc(N4CCCCC4)nn23)cc(OC)c1OC | + | n | x | n | n
C#CCSc1nnc(-c2cccc3ccccc23)o1 | + | n | n | n | n
C[C@@H]1CN([C@@H](C)CO)C(=O)CCCn2cc(nn2)CO[C@H]1CN(C)C(=O)Oc1ccccc1 | n | n | x | n | n
COc1ccccc1OCc1ccc(C(=O)NN)o1 | + | n | x | n | n
O=C(Nc1ncccc1O)c1cccc(S(=O)(=O)N2CCN(c3ccc(F)cc3)CC2)c1 | n | n | x | n | n
CCCCc1ccc(-c2csc(/C(C#N)=C/c3ccco3)n2)cc1 | + | n | n | n | n
Cc1ccc2c(c1)c1c3n2CCN(CC#N)C3CCC1 (centres undefined) | n | n | x | n | n
COc1ccc(-c2[nH]ncc2N=Nc2cc(C)cc(C)c2)cc1 | + | n | n | n | n
Cc1ccc(C(=O)c2no[n+]([O-])c2C(=O)c2ccc(C)cc2)cc1 | n | n | n | 67.0 | n
O=C(CC1CC2CCC1C2)N1CCN(S(=O)(=O)c2ccccc2F)CC1 (centres undefined) | n | n | x | n | n
COc1ccccc1Nc1cc2cc(Br)ccc2c(=O)[nH]1 | + | n | x | n | n
CCCOc1cccc(NC(=O)c2c(-c3ccccc3)noc2C)c1 | n | n | n | n | n
CCCCn1c(/C=N/Nc2nc3ccccc3[nH]2)nc2ccccc21 | + | n | n | n | n
CC(C)(C)C(=O)c1sc2nc(-c3cccs3)cc(C(F)(F)F)c2c1N | + | n | n | n | n
O=C(CSc1ccc(Cl)cc1)Nc1cc(-c2nc3ncccc3o2)ccc1Cl | x | x | n | x | x
CSc1ccc(CN2CCC(C)(Oc3ccc4ccccc4c3)C2)cc1 (centres undefined) | + | x | x | n | n
S=C(NCc1ccccc1)NC1CCCCC1 | + | n | n | n | n
SMILES | Myeloid diff MLP | TLR9-MyD88 inh | TLR4-MyD88 BLA | ABCB6 inh MLPCN | NOD2 RIPK2 PPI
CCN1C(=O)/C(=C/c2ccc(C)o2)N(C)C1=S | n | n | n | n | n
Cc1ccc(C2=NN(C(=S)Nc3ccccc3)C(c3ccco3)C2)cc1 (centres undefined) | n | n | n | n | n
COc1ccc(N2CCN(C(=O)C3Cc4ccccc4CN3C(=O)c3ccccc3)CC2)cc1 (centres undefined) | + | n | n | n | n
O=C(O)c1cccc(Cn2c(Cl)c(/C=N/NC(=O)c3ccc(O)cc3)sc2=O)c1 | n | n | x | n | n
Cc1[nH]c2ccccc2c1/C=N/NC(=O)c1cccc([N+](=O)[O-])c1 | n | x | n | n | n
CCCNC(=O)NS(=O)(=O)c1ccc(Cl)cc1 | n | n | n | n | n
O=C(NCc1ccccc1OC(F)(F)F)C1CCC(=O)N(CCCN2CCOCC2)C1 (centres undefined) | n | n | x | n | n
CCOc1ccc(NC(=O)N[C@@H](Cc2ccccc2)C(=O)O)cc1 | n | n | x | n | n
Cc1cc(C)c(C(=O)/C=C/c2ccco2)c(=O)[nH]1 | + | n | n | n | n
COc1ccccc1CNC(=O)Cn1nc(C)c([N+](=O)[O-])c1C | n | n | x | n | n
CCOC(=O)CS(=O)(=O)c1ccccc1 | n | n | n | n | n
CCCS(=O)(=O)N1CCCC(C(=O)Oc2ccc(OC)cc2)C1 (centres undefined) | n | n | x | n | n
O=C(Nc1ccc2c3c(cccc13)CC2)c1ccco1 | + | n | n | n | n
Cc1ccc(C2(c3ccc(C)cc3)CC2C(=O)NC(C)C)cc1 (centres undefined) | n | n | x | n | n
Cc1cc(N2C(=O)C=CC2=O)c([N+](=O)[O-])cc1C | n | n | n | n | 22
CCOC(=O)c1c(C)[nH]c(C(=O)/C(C#N)=C/c2ccc(OC(F)F)c(OC)c2)c1C | + | n | n | n | n
COc1cccc(NC(=S)/C(=C(\[O-])c2ccc([N+](=O)[O-])cc2)[n+]2ccccc2)c1 | n | n | n | n | n
CN1C/C(=C/c2ccccc2[N+](=O)[O-])C(=O)/C(=C\c2ccccc2[N+](=O)[O-])C1 | x | n | x | n | n
CC(OC(=O)C1CCC1)C(=O)Nc1cc(Cl)cc(Cl)c1 (centres undefined) | n | n | x | n | n
C[n+]1c2n(c3ccccc31)N=C(c1ccc(Cl)cc1)CS2 | + | n | n | n | n
c1ccc(-c2noc(-c3cccnc3)n2)nc1 | + | n | n | n | n
O=C(C1=C[C@H](c2ccc(Br)cc2)C[C@H](OCCCCO)O1)N1CCOCC1 | n | n | n | n | x
Cc1sc2nc(CSCC(=O)Nc3ccc(Cl)cc3F)[nH]c(=O)c2c1C | n | n | x | n | n
Cc1ccc(NC(=O)C2CCN(S(C)(=O)=O)CC2)c(C)c1 | n | n | x | n | n
CCN(CC)S(=O)(=O)c1cc(NC(=O)c2ccc3c(c2)NC(=O)C(C)S3)ccc1C (centres undefined) | n | n | x | n | n
SMILES | Myeloid diff MLP | TLR9-MyD88 inh | TLR4-MyD88 BLA | ABCB6 inh MLPCN | NOD2 RIPK2 PPI
Cc1[nH]oc(=O)c1N=Nc1ccc2[nH]c(=O)[nH]c2c1 | n | n | x | 71.0 | n
NNC(=O)c1csc(-c2cccc(C(F)(F)F)c2)n1 | + | n | n | n | n
COc1ccccc1N(CC(=O)NC1CCCC1)S(=O)(=O)c1cccc(C(F)(F)F)c1 | n | n | x | n | n
COc1ccccc1CNC(=S)NC1CCCC1 | n | n | n | 69 | n
CCOC(=O)C1C(=O)C=C(/C=C/c2ccc(N(C)C)cc2)CC1c1ccccc1 (centres undefined) | + | n | n | n | n
CCOC(=O)CC1(C)c2nc(NC(C)=O)sc2Cc2sc(NC(C)=O)nc21 | n | x | x | n | n
COc1ccc(C(C)(C)C)cc1NC(=O)CSc1ncn[nH]1 | n | n | x | n | n
CCOC(=O)c1c(C)[nH]c(C(=O)N/N=C/c2ccc(Br)cc2)c1C | u | n | n | 74.0 | n
CCOC(=O)c1cccc(Nc2nc(-c3cccnc3)nc3ccccc23)c1 | + | n | n | n | n
